Reference: PubChem BioAssay (NCATS)
Inconclusive results are not listed. Calls of active or inactive are those of the source. The call rests on the fitted dose curve; in most records, active means well fitted curve in the direction sought with a large enough effect; inconclusive means small, poorly fitted or top-dose-only effect, or another doubt; inactive means no such curve, though single readings can be large; an effect the other way counts as inactive or inconclusive.

Experiments:
[1] = biological target: Cytochrome P450 3A4 (Homo sapiens) (UniProt P08684); test: qHTS for inhibitors of CYP3A4 against the NCATS DSHEA and TCM libraries (AID 1919971);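 further: on the % scale 0 is the no-effect control and ±100 the full control effect; inhibition lowers luminescence from luciferin made by CYP3A4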
Outline: (§1)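 Luminescent P450-Glo format: compounds preincubated 15 min with enzyme and luciferin substrate, reaction run 30-45 min after NADPH regeneration solution. Intraplate controls: ketoconazole for CYP3A4 and CYP2C19, sulfaphenazole for CYP2C9.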

[2] = biological target: Cytochrome P450 2D6 (Homo sapiens) (UniProt P10635); test: qHTS for inhibitors of CYP2D6 against the NCATS DSHEA and TCM libraries (AID 1919972); further: on the % scale 0 is the no-effect control and ±100 the full control effect
Outline: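 Luminescent P450-Glo read-out of CYP2D6 turnover of a luciferin substrate after NADPH-driven reaction of 30-45 min at room temperature. Compounds were first preincubated 15 min with enzyme at titrated concentrations; quinidine was the intraplate control.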

[3] = biological target: Cytochrome P450 2C9 (Homo sapiens) (UniProt P11712); test: qHTS for inhibitors of CYP2C9 against the NCATS DSHEA and TCM libraries (AID 1919973);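 further: luminogenic pro-luciferin CYP2C9 substrate turned into luciferin with NADPH regeneration; series mostly up to about 34 µM; on the % scale 0 is the no-effect control and ±100 the full control effect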
Outline: as §1

[4] = biological target: Cytochrome P450 2C19 (Homo sapiens) (UniProt P33261); test: qHTS for inhibitors of CYP2C19 against the NCATS DSHEA and TCM libraries (AID 1919974);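 further: luminescence from luciferin released by CYP2C19 oxidation of a pro-luciferin substrate; on the % scale 0 is the no-effect control and ±100 the full control effect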
Outline: as §1

[5] = KB-3-1 P-gp reporter qHTS against the NCATS DSHEA and TCM libraries (AID 1919975); further: 0% is about no effect
Outline: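 72 h exposure of KB-3-1 cells (DMEM, 10% FBS) to DSHEA/TCM samples, concentration-response; cell viability measured as CellTiter-Glo luminescence after 30 min at room temperature.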

[6] = biological target: Cytochrome P450 1A2 (Homo sapiens) (UniProt P05177); test: qHTS for inhibitors of CYPIA2 against the NCATS DSHEA and TCM libraries (AID 1919976);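 further: light from luciferin formed by CYP1A2 from a pro-luciferin substrate; series mostly up to about 37 µM; on the % scale 0 is the no-effect control and ±100 the full control effect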
Outline: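 Human CYP1A2 with pro-luciferin substrate (typically 100 mM KPO4), 15 min preincubation with compound, then 1x NADPH regeneration for 30-45 min at room temperature in the dark. Luciferin quantified by luciferase luminescence; furafylline intraplate control.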

[7] = qHTS Counterscreen for compound interference against the NCATS DSHEA and TCM libraries (AID 1919978); conditions: firefly luciferase detection reagent interference, luminescence; further: % of control where 0% means no effect
Outline: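 Read-out is luminescence after 30 min at RT with luciferin detection reagent. Before that, compounds (19.5 nM to 39.8 uM final) sat 15 min at RT with 1 uM D-luciferin or 100 mM potassium phosphate buffer. PTC124 served as intraplate control.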

[8] = Dual reporter qHTS for agonist of Pregnane X Receptor (hPXR) against the NCATS DSHEA and TCM libraries: Fluorescence readout (AID 1920058); further: 0% is about no effect
Outline: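 hPXR-Luc HepG2 cells, 2000/well in charcoal-stripped serum, attached 5 h, dosed for ~24 h at 37 °C. Fluorescence read is CellTiter-Fluor viability (Ex/Em 405/540 nm); rifampicin positive, tetraoctyl ammonium bromide (92 µM) cytotoxicity controls.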

[9] = biological target: Nuclear receptor subfamily 1 group I member 2 (Homo sapiens) (UniProt O75469); test: Dual reporter qHTS for agonist of Pregnane X Receptor (hPXR) against the NCATS DSHEA and TCM libraries: Luminescence readout (AID 1920059); further: 0% is about no effect
Outline: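 Luminescent PXR reporter read (ONE-Glo) after a CellTiter-Fluor viability read, following 24 h, 37C treatment of HepG2 cells stably carrying hPXR-Luc.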

[10] = biological target: Nuclear receptor subfamily 1 group I member 2 (Homo sapiens) (UniProt O75469); test: Dual reporter qHTS for antagonist of Pregnane X Receptor (hPXR) against the NCATS DSHEA and TCM libraries: Luminescence Readout (AID 1920060);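 further: HepG2 cells carrying hPXR luciferase reporter stimulated with rifampicin at 2 µM; 0% is about no effect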
Outline: (§2)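 Antagonist mode: rifampicin 2 uM final co-added with compounds to hPXR-LucHepG2 cells for 24 h at 37C. Viability by CellTiter-Fluor, Ex/Em 405/540 nm, 1 h; reporter by ONE-Glo luminescence.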

[11] = Dual reporter qHTS for antagonist of Pregnane X Receptor (hPXR) against the NCATS DSHEA and TCM libraries: Fluorescence Readout (AID 1920061); further: 0% is about no effect
Outline: as §2

Measured: max response

Nuclear receptor subfamily 1 group I member 2 (Homo sapiens), sequence (O75469 whole entry, looked up): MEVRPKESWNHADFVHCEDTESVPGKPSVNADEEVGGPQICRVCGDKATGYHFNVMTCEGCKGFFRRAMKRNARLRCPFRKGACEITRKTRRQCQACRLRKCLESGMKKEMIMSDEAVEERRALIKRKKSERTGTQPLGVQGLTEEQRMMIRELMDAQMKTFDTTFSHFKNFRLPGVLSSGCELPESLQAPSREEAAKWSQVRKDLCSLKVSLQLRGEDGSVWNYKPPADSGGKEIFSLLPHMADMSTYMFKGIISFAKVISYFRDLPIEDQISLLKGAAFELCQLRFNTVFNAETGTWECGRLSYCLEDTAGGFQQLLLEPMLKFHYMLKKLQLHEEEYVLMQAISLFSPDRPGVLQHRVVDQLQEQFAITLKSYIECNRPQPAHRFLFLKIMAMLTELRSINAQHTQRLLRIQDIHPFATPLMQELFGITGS
Cytochrome P450 2D6 (Homo sapiens), sequence (P10635 whole entry, looked up): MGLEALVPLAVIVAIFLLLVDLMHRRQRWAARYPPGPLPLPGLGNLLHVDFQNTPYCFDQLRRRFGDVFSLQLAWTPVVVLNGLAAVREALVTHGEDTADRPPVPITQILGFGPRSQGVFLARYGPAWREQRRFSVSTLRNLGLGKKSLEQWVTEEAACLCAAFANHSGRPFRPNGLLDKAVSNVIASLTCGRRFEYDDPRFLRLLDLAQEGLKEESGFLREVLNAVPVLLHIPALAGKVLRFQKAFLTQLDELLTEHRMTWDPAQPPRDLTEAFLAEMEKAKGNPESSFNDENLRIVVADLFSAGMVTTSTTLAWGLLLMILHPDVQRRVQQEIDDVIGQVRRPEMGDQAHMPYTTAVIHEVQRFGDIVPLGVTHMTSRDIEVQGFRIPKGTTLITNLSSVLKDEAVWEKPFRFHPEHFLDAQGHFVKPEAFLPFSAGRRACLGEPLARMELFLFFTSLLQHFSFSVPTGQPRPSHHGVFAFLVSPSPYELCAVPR
Cytochrome P450 3A4 (Homo sapiens), sequence (P08684 whole entry, looked up): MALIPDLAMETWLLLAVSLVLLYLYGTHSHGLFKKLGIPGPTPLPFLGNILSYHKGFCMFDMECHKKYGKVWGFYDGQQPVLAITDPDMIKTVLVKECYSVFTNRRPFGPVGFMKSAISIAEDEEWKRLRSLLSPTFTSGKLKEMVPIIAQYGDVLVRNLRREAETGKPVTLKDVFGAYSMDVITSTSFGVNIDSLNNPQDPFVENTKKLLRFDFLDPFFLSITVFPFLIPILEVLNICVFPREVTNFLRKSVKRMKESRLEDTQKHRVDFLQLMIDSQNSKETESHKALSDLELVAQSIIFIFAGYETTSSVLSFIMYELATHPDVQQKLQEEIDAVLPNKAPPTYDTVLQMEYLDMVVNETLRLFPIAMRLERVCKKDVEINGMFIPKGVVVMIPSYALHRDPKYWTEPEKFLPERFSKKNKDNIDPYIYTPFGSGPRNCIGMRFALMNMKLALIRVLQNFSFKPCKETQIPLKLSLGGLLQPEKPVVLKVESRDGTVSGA
Cytochrome P450 2C9 (Homo sapiens), sequence (P11712 whole entry, looked up): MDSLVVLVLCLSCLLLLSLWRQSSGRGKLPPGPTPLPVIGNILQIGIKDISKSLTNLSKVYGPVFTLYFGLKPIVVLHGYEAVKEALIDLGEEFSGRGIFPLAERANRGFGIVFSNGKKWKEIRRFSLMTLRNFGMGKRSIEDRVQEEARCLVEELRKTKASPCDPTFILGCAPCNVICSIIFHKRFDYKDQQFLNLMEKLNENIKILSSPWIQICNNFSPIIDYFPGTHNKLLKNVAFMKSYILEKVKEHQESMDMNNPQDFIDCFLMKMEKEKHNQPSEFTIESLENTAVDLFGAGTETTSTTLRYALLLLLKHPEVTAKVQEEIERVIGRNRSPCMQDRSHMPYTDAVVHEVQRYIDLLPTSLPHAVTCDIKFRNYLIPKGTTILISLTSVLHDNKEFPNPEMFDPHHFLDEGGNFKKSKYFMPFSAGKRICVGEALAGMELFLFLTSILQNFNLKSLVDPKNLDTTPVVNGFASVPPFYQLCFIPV
Cytochrome P450 1A2 (Homo sapiens), sequence (P05177 whole entry, looked up): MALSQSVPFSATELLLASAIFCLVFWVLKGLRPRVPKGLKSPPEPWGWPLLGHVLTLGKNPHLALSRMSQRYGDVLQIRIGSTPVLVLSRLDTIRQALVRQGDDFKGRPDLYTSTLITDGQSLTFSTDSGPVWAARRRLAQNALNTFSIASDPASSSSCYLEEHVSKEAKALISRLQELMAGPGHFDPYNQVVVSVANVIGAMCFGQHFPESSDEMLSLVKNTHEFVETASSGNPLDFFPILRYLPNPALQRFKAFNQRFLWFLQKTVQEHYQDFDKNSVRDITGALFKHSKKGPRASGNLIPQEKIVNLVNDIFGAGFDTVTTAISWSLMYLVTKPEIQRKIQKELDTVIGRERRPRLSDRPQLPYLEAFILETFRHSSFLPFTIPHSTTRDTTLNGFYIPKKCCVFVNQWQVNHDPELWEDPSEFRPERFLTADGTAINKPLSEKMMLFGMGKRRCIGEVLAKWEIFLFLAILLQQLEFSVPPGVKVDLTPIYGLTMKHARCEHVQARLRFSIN
Cytochrome P450 2C19 (Homo sapiens), sequence (P33261 whole entry, looked up): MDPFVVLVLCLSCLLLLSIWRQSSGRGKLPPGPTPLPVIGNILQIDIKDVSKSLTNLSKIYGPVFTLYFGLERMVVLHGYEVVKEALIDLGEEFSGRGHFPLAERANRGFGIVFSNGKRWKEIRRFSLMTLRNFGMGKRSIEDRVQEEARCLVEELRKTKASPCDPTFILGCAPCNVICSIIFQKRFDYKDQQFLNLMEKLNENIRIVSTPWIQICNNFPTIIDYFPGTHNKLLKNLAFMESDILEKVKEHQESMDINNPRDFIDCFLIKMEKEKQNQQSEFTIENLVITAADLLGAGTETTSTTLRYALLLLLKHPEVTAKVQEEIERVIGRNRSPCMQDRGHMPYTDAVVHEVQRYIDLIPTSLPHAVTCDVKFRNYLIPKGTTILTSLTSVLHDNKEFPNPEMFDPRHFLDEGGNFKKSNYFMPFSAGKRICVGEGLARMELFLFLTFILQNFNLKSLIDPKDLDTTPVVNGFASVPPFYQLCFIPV

C=C1C[C@@]23CC[C@H]4[C@@](C)(CCC[C@@]4(C)C(=O)OC4OC(CO)C(O)C(O)C4O)[C@@H]2CC[C@]1(OC1OC(CO)C(O)C(O)C1OC1OC(CO)C(O)C(O)C1O)C3 (some centres undefined)
inactive: [1] | [2] | [3] | [4] | [5] | [6] | [7] 4.65% | [8] | [9] | [10] | [11]

O=C(O)/C=C/c1ccc(O)c(O)c1
inactive: [1] | [2] | [3] | [5] | [7] -3.07% | [8] | [10] | [11]
